Source: PubChem BioAssay (several laboratories)
Compounds with a hit are over-represented: about 9.6% of the library has one in this group of screens.
PostGolgi yeast – growth inhibition of a yeast mutant, post-Golgi transport screen. post-Golgi transport phenotypic cell assay. inhibition, % at 10 µM. 98,000 compounds, 0.9% hits. AID 739;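 further: yeast cells grown in 1536-well plates; yeast grown about 18 h at 30C before absorbance read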
PostGolgi ctrl – inhibits growth of the yeast control strain; 98,000 compounds, 5% hits; inhibition, % at 10 µM; efflux-deficient yeast background strain, growth absorbance A615, 16 h
DAT uptake mod – human DAT dopamine uptake with cocaine, either direction; Q01959; LLC-PK1 hDAT cells, [14C]-dopamine uptake with cocaine IC80; actives deviate in either direction; B-score at 10 µM; 110,000 compounds, 1.3% hits; AID 449768;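 active means Z score or B-score, a plate-position-corrected score, falls beyond the plate's 99.7% confidence bounds, in either direction; inactive means both scores lie inside the 99.7% bounds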;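 further: scored against the spread of the other compound wells on the same plate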
Cav3 T inh – inhibitors of human Cav3.2 T-type calcium channel; O95180; Cav3.2-expressing cells, Fluo-4 calcium fluorescence FDSS; active compounds read low; B-score at 10 µM; 100,000 compounds, 4% hits; AID 449739;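 active means single-dose well whose peak fluorescence ratio is a statistical outlier from its plate by either plate-standardised score or position-corrected B-score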
PLAP activator – activates human placental alkaline phosphatase | P05187 | AID 696 | 96,000 compounds, 1.2% hits | activation fold at 20 µM | purified PLAP enzyme, luminescent substrate read-out; active compounds read high; in the data active means activation fold above about 2
Target sequence (P05187 whole entry, looked up): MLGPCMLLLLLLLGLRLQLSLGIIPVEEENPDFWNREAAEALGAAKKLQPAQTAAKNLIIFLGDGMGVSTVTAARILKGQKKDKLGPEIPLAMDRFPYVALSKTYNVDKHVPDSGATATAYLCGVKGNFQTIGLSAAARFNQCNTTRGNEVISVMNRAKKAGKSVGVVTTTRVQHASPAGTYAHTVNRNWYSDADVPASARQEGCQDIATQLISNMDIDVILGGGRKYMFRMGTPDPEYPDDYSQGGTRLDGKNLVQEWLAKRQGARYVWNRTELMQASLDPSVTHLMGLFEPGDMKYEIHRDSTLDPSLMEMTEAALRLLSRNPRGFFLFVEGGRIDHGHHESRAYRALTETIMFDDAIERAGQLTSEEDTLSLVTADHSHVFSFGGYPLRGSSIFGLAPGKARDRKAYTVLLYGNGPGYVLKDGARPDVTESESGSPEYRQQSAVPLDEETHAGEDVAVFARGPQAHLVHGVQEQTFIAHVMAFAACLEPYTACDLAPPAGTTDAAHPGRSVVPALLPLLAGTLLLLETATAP
An asterisk follows results filed as active; . = not tested or not shown. Unless noted, no stated cut-off is given here; in the data, active means inhibition above about 30%; inactive means the rest.

SMILES	PostGolgi yeast	PostGolgi ctrl	DAT uptake mod	Cav3 T inh	PLAP activator
CN(C)S(=O)(=O)c1ccc(C(=O)NCc2cccs2)cc1	-1	4	0.43	0.85	0.9
CC1CC(C)CN(C(=O)Cn2c(SCC(=O)N3CCc4ccccc4C3)nc3ccccc32)C1 (stereo not given)	.	.	-0.2	-8.4*	.
COc1ccc([N+](=O)[O-])cc1NC(=O)CC(C)c1ccccc1 (stereo not given)	2	8	0.032	-3.4	0.9
O=C(COC(=O)CC12CC3CC(CC(C3)C1)C2)Nc1ncc(Cl)cc1Cl	-3	37*	1.4	-5.9*	1.5
COc1ccc(CCC(=O)Nc2nc3c(s2)CN(C)CC3)cc1OC	-7	14	0.14	0.79	1.1
COc1cc(C)nc(NCc2ccccc2)n1	18	15	-1	-0.69	1
CCCCC(CCC(=O)Nc1ccc(C(=O)OC)cc1)C(=O)O (stereo not given)	4	4	1.5	0.12	.
Cc1cccc(-c2nc(CN3CCCC(C(=O)NC4CCCCC4)C3)c(C)o2)c1 (stereo not given)	-4	4	-0.02	-5.1*	1.4
CN(C)c1ccc(C=Nc2cnn(C)c2C(N)=O)cc1	21	-3	1.8*	0.44	0.8
Cn1cc(C(c2ccccn2)c2cn(C)c3ccccc23)c2ccccc21	10	53*	-1.2	-6.6*	1.6
CC(C)CNC(=S)NC1CC2CCCC(C1)N2Cc1ccco1 (stereo not given)	-9	31*	-0.26	0.17	1
Cc1ccc(C2CC(=O)NC(SCC(=O)Nc3nccs3)=C2C#N)cc1 (stereo not given)	2	17	-0.86	-2.1	1.6
COc1ccc(OCC(=O)N2CCN(C(=O)c3ccccc3)CC2)cc1	2	9	1.2	-0.33	1
CC(C(=O)Oc1ccc2c(c1)OCO2)N1C(=O)c2ccccc2C1=O (stereo not given)	-2	-8	-0.4	-3.6*	1.1
COCCCNC(=O)CN(c1cccc(Cl)c1)S(C)(=O)=O	-4	5	0.034	.	0.9
CC(C)n1c(SCC(=O)N2c3ccccc3Sc3ccccc32)nc2c1c(=O)n(C)c(=O)n2C	21	39*	-0.0085	-3.8	1.4
O=c1c(-c2nnc(SCc3ccc(Cl)cc3)o2)cccn1Cc1ccccc1	11	61*	-0.22	-2	1.1
O=C(NC1CCCC1)C(c1cccnc1)N(C(=O)c1csnn1)C1CC1 (stereo not given)	-3	0	0.38	0.28	1.1
CCC(C)(C)n1nnnc1C(c1ccc(C)cc1)N1CCN(Cc2ccc3c(c2)OCO3)CC1 (stereo not given)	.	.	1.8	-4.4*	.
Cc1ccc(-c2nn(-c3ccccc3)cc2/C=N/NC(=O)CSc2nnc(C)n2-c2ccccc2)cc1	-3	0	-0.24	-4.5*	1.3
O=S(=O)(c1ccccc1)c1nc(-c2cccs2)oc1NCCCn1ccnc1	10	6	2.5*	-1.4	1.2
O=C(CC(c1ccccc1)c1ccccc1)OCn1nnc2ccccc2c1=O	5	27	-0.34	-4.9*	1.4
CC(=O)Nc1cc2c(cc1NC(=O)Cn1nc(-c3ccc4c(c3)OCCO4)ccc1=O)OCCO2	5	18	-2	-0.046	1.3
CCN(Cc1ccncc1)C(=O)c1cccs1	-10	-3	-0.81	-0.2	0.9
CCCCCn1c(SCCCC)nc2c1c(=O)[nH]c(=O)n2C	-8	33*	-0.67	-2.9	1
SMILES	PostGolgi yeast	PostGolgi ctrl	DAT uptake mod	Cav3 T inh	PLAP activator
O=C(Nc1ccccc1)N1CCN2C(=O)c3ccccc3C12c1ccccc1 (stereo not given)	-6	4	-0.21	-6.9*	1.8
COc1ccc(NC(=O)c2ccc(CN3CCN(c4ccccc4)CC3)cc2)cc1	64*	4	-0.45	0.56	1.5
O=C(CN1CCC(n2nnc3ccccc32)CC1)Nc1ccc2c(c1)CCC2	-5	5	3.1*	-2.4	1.4
COc1ccc(C(C[N+](=O)[O-])c2c(-c3ccccc3)cc3ccccn23)cc1OC (stereo not given)	7	11	.	.	1.1
COC(=O)c1[nH]c2ccccc2c1NC(=O)CN1CCN(Cc2ccc3c(c2)OCO3)CC1	6	-2	2.4	0.0018	1.5
COc1cccc(-c2nc(-c3ccc(NC(=O)c4cccnc4)cc3)no2)c1	9	-1	0.49	-0.16	1
Cn1cccc1Cc1nnc(SCC(=O)Nc2ccccc2F)n1CCc1ccccc1	-2	11	0.025	-3.7	1.4
CCc1ccc(OCCNC(=O)c2cccs2)cc1	2	-6	-0.52	-5.9*	1
Cc1ccc(NC2=C/C(=N\S(=O)(=O)c3cccs3)c3ccccc3C2=O)c(C)c1	.	.	-0.33	-2.6	.
O=C(N/N=C/c1ccccc1)c1sccc1OCc1ccc(F)cc1	0	68*	1.3	-0.17	1
CCOc1ccccc1NC(=O)c1ccc(Cl)c(NC(=O)CC(c2ccccc2)c2ccccc2)c1	-16	2	-0.81	-2.8	1.1
CCOC(=O)CSc1nnc(-c2cccs2)n1-c1ccccc1	-11	2	-0.22	0.22	1.1
CC(C)C(c1nnnn1Cc1ccccc1)N1CCN(Cc2ccc3c(c2)OCO3)CC1 (stereo not given)	-8	6	-0.34	-0.93	1.6
CCN(CC)c1ccc(NC(=O)CN2CCN(CC(=O)Nc3ccc(F)cc3)CC2)cc1	2	1	-0.24	.	1.2
N[C@H]1CONC1=O	.	.	-1.6	0.04	.
CN1CCN(CC(=O)Nc2c(C(=O)C3CC3)oc3ccccc23)CC1	-16	2	-0.52	1.1	1.6
Clc1ccc(SCCn2ccnc2)cc1	3	-3	-0.017	-0.9	0.7
CC1CC(C)CN(S(=O)(=O)c2ccc(C(=O)Nc3nnc(-c4cccs4)o3)cc2)C1 (stereo not given)	-2	23	.	.	1.1
O=C(CN1CCC(C(=O)c2ccc(Cl)cc2)CC1)Nc1ccc2c(c1)OCCO2	1	11	0.96	-2.9	1.8
CC(c1ccc(Cl)cc1)n1c(-c2ccc3ccccc3n2)n[nH]c1=S (stereo not given)	3	55*	-0.43	-0.019	1
Cc1nc2ccccn2c1/C(O)=C1\C(=O)C(=O)N(CCCn2ccnc2)C1c1ccncc1 (stereo not given)	13	16	-0.73	0.3	1
CC(C)[C@H]1C=C(C(=O)O)O[C@@H](OCCCCO)C1	.	.	0.029	0.24	.
CCOC(=O)Cc1csc(NC(=O)c2ccoc2C)n1	-8	13	1.4	0.089	1.2
CCCCN(C)CCNC(=O)c1ccc2c(c1)NC(=O)C(N1CCCCC1)S2 (stereo not given)	5	13	0.31	-1.2	1.5
CCc1cccc(NC(=O)CCSCCC(=O)Nc2cccc(CC)c2)c1	-8	2	0.42	-7.5*	1.1
O=[N+]([O-])c1cccc(-c2ccc(/C=N/NC(=S)Nc3ccccc3)o2)c1	-13	48*	1.3	0.16	1
Cc1ccc(-c2nn3c(C)nnc3s2)cc1NCc1c(F)cccc1Cl	33*	23	0.6	-1.8	0.9
CN1CCc2c(C#N)c(N3CCCCC3)nc(NCc3ccccc3)c2C1	27	48*	0.73	-3.3	1.1
